Assay results reported in PubChem BioAssay (NCI).
This is part of a sample that, as a whole, favours compounds with a hit. Of some 79,000 tested, about 15% had one in any assay. Calls of active or inactive are those of the source. No stated cut-off is given here; in the data, active means growth inhibition above about 70%; inactive means the rest.

How the values were obtained:
[1] = NCI Yeast Anticancer Drug Screen. Data for the wt1 strain (AID 149);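 further: 0% = growth of vehicle-treated wt1 cultures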; conditions: S. cerevisiae wt1 strain (SPY 50644) growth inhibition, active compounds read high
How it was run: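 Using yeast strain wt1, compound-induced growth inhibition was determined against vehicle-treated cultures.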

[2] = NCI Yeast Anticancer Drug Screen. Data for the rad50EPP+ strain (AID 151);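 further: 0% = growth of vehicle-treated control cultures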; conditions: S. cerevisiae rad50 mutant strain, active compounds read high
How it was run: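 In this screen, rad50EPP+ yeast were exposed to compounds. Growth inhibition was scored against vehicle-treated controls.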

[3] = NCI Yeast Anticancer Drug Screen. Data for the mgt1 strain (AID 153); conditions: S. cerevisiae mgt1 mutant growth inhibition, active compounds read high
How it was run: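 mgt1 strain exposed; growth vs vehicle control recorded as inhibition.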

[4] = NCI Yeast Anticancer Drug Screen. Data for the rad50 strain (AID 155);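 further: 0% = growth of vehicle-only cultures of the same strain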; conditions: S. cerevisiae rad50 strain growth inhibition, active compounds read high
How it was run: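 Relative growth inhibition (compound vs vehicle) was measured in yeast with a defined repair-gene alteration.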

[5] = NCI Yeast Anticancer Drug Screen. Data for the mec2-1 strain (AID 157); conditions: S. cerevisiae mec2-1 strain, active compounds read high
How it was run: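 Vehicle-treated cultures served as reference for growth inhibition of compound-exposed mec2-1 yeast.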

[6] = NCI Yeast Anticancer Drug Screen. Data for the rad14 strain (AID 159);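 further: 0% = growth of vehicle-treated control cultures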; conditions: S. cerevisiae rad14 strain growth inhibition, active compounds read high
How it was run: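 Screen for anticancer potential: a yeast strain altered in DNA damage repair is grown with compound, and reduced growth is quantified against vehicle controls.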

[7] = NCI Yeast Anticancer Drug Screen. Data for the CLN2oe strain (AID 163);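 further: 0% = growth of vehicle-only control cultures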; conditions: S. cerevisiae CLN2oe strain, active compounds read high
How it was run: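 Inhibition relative to vehicle-treated yeast is reported. Cells: strain with genetic alteration in cell-cycle control, grown with compound.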

[8] = NCI Yeast Anticancer Drug Screen. Data for the cln2 rad14 strain (AID 165);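 further: 0% = growth equal to vehicle treated cultures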; conditions: S. cerevisiae cln2 rad14 strain, active compounds read high
How it was run: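 Each compound was tested on cln2 rad14 yeast. Inhibition of growth was calculated against vehicle-exposed controls.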

[9] = NCI Yeast Anticancer Drug Screen. Data for the bub3 strain (AID 167); conditions: S. cerevisiae bub3 mutant strain, active compounds read high
How it was run: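 Screening used yeast with an engineered genetic alteration affecting cell cycle control. Compound-exposed cultures were compared with vehicle cultures, and reduced growth was taken as inhibition.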

[10] = NCI Yeast Anticancer Drug Screen. Data for the mlh1 strain (AID 171);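 further: 0% = growth of vehicle-treated control cultures of the same strain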; conditions: S. cerevisiae mlh1 strain growth inhibition, active compounds read high
How it was run: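 Vehicle-normalised growth inhibition of a repair- or checkpoint-altered yeast strain following compound treatment.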

[11] = NCI Yeast Anticancer Drug Screen. Data for the mlh1 rad18 strain (AID 175); conditions: S. cerevisiae mlh1 rad18 strain growth inhibition, active compounds read high
How it was run: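 Vehicle-treated cultures served as the reference for growth inhibition in a yeast strain carrying DNA damage repair alterations exposed to each compound.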

[12] = NCI Yeast Anticancer Drug Screen. Data for the rad18 strain (AID 177); conditions: S. cerevisiae rad18 mutant growth inhibition, active compounds read high
How it was run: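 Test articles were incubated with altered yeast defective in DNA damage repair. Results are given as inhibition of growth versus vehicle.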

[13] = NCI Yeast Anticancer Drug Screen. Data for the sgs1 mgt1 strain (AID 161);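 further: 0% = growth of cultures given vehicle only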; conditions: S. cerevisiae sgs1 mgt1 strain, active compounds read high
How it was run: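 Read-out: growth inhibition vs vehicle controls. Cells: mutant yeast strain deficient in DNA damage repair.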

[14] = NCI Yeast Anticancer Drug Screen. Data for the sgs1 strain (AID 173);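 further: 0% = growth of vehicle-only control cultures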; conditions: S. cerevisiae sgs1 mutant, active compounds read high
How it was run: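 Screen format: yeast with repair or checkpoint alterations, compound exposure, growth read relative to vehicle.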

[15] = at 5.0 µM (retest, dose inferred, filed as 0.5)
[16] = at 50.0 µM (retest, dose inferred, filed as 5.0)

Measured: growth inhibition

CCC(C)C(=O)OCC(=O)c1ccc(-c2ccccc2)cc1 (stereo not given)
active: [9]; [16] 74% | [9]; at 50.0 µM 87.2% | [9]; at 100.0 µM 75%
inactive: [1]; at 1.2 µM -1% | [1]; at 3.7 µM -2% | [1]; at 11.0 µM -2% | [1]; at 33.0 µM -5% | [1]; at 100.0 µM -7% | [2]; at 1.2 µM 1% | [2]; at 3.7 µM 3% | [2]; at 11.0 µM 8% | [2]; at 33.0 µM 10% | [2]; at 100.0 µM 9% | [3]; at 1.2 µM 0% | [3]; at 3.7 µM -1% | [3]; at 11.0 µM 1% | [3]; at 33.0 µM -4% | [3]; at 100.0 µM -35% | [4]; at 1.2 µM 0% | [4]; at 3.7 µM 0% | [4]; [15] 13% | [4]; at 11.0 µM 0% | [4]; at 33.0 µM 1% | [4]; [16] -8% | [4]; at 50.0 µM -8.9% | [4]; at 100.0 µM -2% | [5]; at 1.2 µM -3% | [5]; at 3.7 µM -2% | [5]; [15] -3% | [5]; at 11.0 µM -2% | [5]; at 33.0 µM -4% | [5]; [16] 0% | [5]; at 50.0 µM 2.3% | [5]; at 100.0 µM -6% | [6]; at 1.2 µM -1% | [6]; at 3.7 µM 1% | [6]; at 11.0 µM 5% | [6]; at 33.0 µM 5% | [6]; at 100.0 µM 4% | [7]; at 1.2 µM 3% | [7]; at 3.7 µM 3% | [7]; at 11.0 µM 1% | [7]; at 33.0 µM -6% | [7]; at 100.0 µM -7% | [8]; [15] -5% | [8]; [16] -8% | [8]; at 50.0 µM 2.3% | [9]; at 1.2 µM 25% | [9]; at 3.7 µM 35% | [9]; [15] 54% | [9]; at 11.0 µM 51% | [9]; at 33.0 µM 68% | [10]; at 1.2 µM 0% | [10]; at 3.7 µM 0% | [10]; at 11.0 µM -4% | [10]; at 33.0 µM -73% | [10]; at 100.0 µM -6% | [11]; [15] -4% | [11]; [16] 5% | [11]; at 50.0 µM -2.1% | [12]; at 1.2 µM -1% | [12]; at 3.7 µM 2% | [12]; at 11.0 µM 1% | [12]; at 33.0 µM -1% | [12]; at 100.0 µM -5%

CCOC(=O)c1sc2[n+](c1C)C(=O)/C(=C/c1cc(OC)c(OC)c(OC)c1)S2
active: [1]; at 100.0 µM 88% | [2]; at 100.0 µM 76% | [3]; at 33.0 µM 86% | [3]; at 100.0 µM 93% | [4]; at 100.0 µM 87% | [5]; at 33.0 µM 76% | [5]; at 100.0 µM 92% | [6]; at 33.0 µM 77% | [6]; at 100.0 µM 92% | [13]; at 50.0 µM 80.5% | [8]; [16] 78% | [10]; at 33.0 µM 82% | [10]; at 100.0 µM 93% | [14]; at 33.0 µM 90% | [14]; at 100.0 µM 95% | [12]; at 33.0 µM 75% | [12]; at 100.0 µM 88%
inactive: [1]; at 1.2 µM 3% | [1]; at 3.7 µM 2% | [1]; at 11.0 µM 9% | [1]; at 33.0 µM 56% | [2]; at 1.2 µM 2% | [2]; at 3.7 µM 6% | [2]; at 11.0 µM 19% | [2]; at 33.0 µM 45% | [3]; at 1.2 µM 9% | [3]; at 3.7 µM 12% | [3]; at 11.0 µM 54% | [4]; at 1.2 µM 9% | [4]; at 3.7 µM 16% | [4]; [15] 1% | [4]; at 11.0 µM 18% | [4]; at 33.0 µM 68% | [4]; [16] 35% | [4]; at 50.0 µM 41% | [5]; at 1.2 µM 21% | [5]; at 3.7 µM 18% | [5]; [15] 6% | [5]; at 11.0 µM 34% | [5]; [16] 51% | [5]; at 50.0 µM 52.5% | [6]; at 1.2 µM 12% | [6]; at 3.7 µM 3% | [6]; at 11.0 µM 28% | [13]; [15] -4% | [13]; [16] 64% | [8]; [15] 13% | [8]; at 50.0 µM 55.5% | [9]; at 1.2 µM 12% | [9]; at 3.7 µM 7% | [9]; [15] -10% | [9]; at 11.0 µM 21% | [9]; at 33.0 µM 60% | [9]; [16] 12% | [9]; at 50.0 µM 40.9% | [9]; at 100.0 µM 66% | [10]; at 1.2 µM 9% | [10]; at 3.7 µM 9% | [10]; at 11.0 µM 36% | [14]; at 1.2 µM 17% | [14]; at 3.7 µM 23% | [14]; at 11.0 µM 48% | [12]; at 1.2 µM 19% | [12]; at 3.7 µM 27% | [12]; at 11.0 µM 40%
